From PubChem BioAssay (Tox21)
Inconclusive results are not listed. A call without a number means that no potency is given here. Activity calls are given as the source filed them. Unless noted, the call rests on the fitted dose curve.

Test system: not listed separately
Test: qHTS assay to identify small molecule antagonists of the estrogen related receptor signaling pathway with the pleiotropic PPARgamma coactivator (PGC) from Tox21 10K library (AID 1224841; call rule not given here; further: actives are mostly falling curves and most rising ones were filed inactive; nearly all actives have a fitted effect of over 50% in size)
Conditions: PGC/ERR reporter cell line, ONE-Glo luciferase, 18 h; series mostly up to 92.4 µM
Summary of the method: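 In the PGC/ERR line, DMSO solutions of test chemicals are pin-delivered to 2,000 cells/well six hours after dispensing. Following eighteen hours' incubation, One-Glo reagent is added and luminescence recorded.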

Question: With `CCc1cc2c(s1)-n1c(C)nnc1CN=C2c1ccccc1Cl` as the molecule, how does the Potency read?
Answer: inactive

Question: Which Potency does the source give for `CNNC` here?
Answer: inactive

Question: For `COc1cccc2c1cc([N+](=O)[O-])c1c(C(=O)O)cc3c(c12)OCO3`, which Potency is on record?
Answer: inactive

Question: With `CC(=O)Nc1cc([As](=O)(O)O)ccc1O` as the molecule, how does the Potency read?
Answer: inactive

Question: With `CNC(=O)N(C)c1nc2ccccc2s1` as the molecule, how does the Potency read?
Answer: inactive

Question: For `COc1cc(OC)nc(Sc2cccc(Cl)c2C(=O)O)n1`, which Potency is on record?
Answer: inactive

Question: For `CN1CCC(O)(c2ccc(F)cc2)C(C(=O)c2ccc(F)cc2)C1` (stereo not given), which Potency is on record?
Answer: inactive

Question: For `CC(=O)CCc1ccc2c(c1)OCO2`, which Potency is on record?
Answer: inactive

Question: For `CCCCc1c(C)nc(NCC)[nH]c1=O`, which Potency is on record?
Answer: inactive

Question: For `COc1cc(OC)nc(NC(=O)NS(=O)(=O)c2ncccc2OCC(F)(F)F)n1`, which Potency is on record?
Answer: inactive

Question: For `C1CCC(C2CCCCC2)CC1`, which Potency is on record?
Answer: inactive

Question: For `CCS(=O)(=O)CCSP(=O)(OC)OC`, which Potency is on record?
Answer: inactive

Question: For `CC1CCCCC1NC(=O)Nc1ccccc1` (stereo not given), which Potency is on record?
Answer: inactive

Test system: not listed separately
Test: qHTS assay to identify small molecule agonists of the estrogen related receptor signaling pathway with the pleiotropic PPARgamma coactivator (PGC) from Tox21 10K library (AID 1224842; active means well fitted activation curve with a large enough effect in the repeat runs; further: nearly all actives have a fitted effect of over 15% in size)
Conditions: PGC/ERR reporter cell line, luciferase ONE-Glo, 18 h; series mostly up to 92.4 µM
Summary of the method: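 Luminescence from One-Glo (30 min, room temperature) measured after PGC/ERR cells had 18 h at 37 C with pinned compound (23 nL in DMSO). Cells had been seeded at 2,000 per well and pre-incubated 6 h.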

Question: For `CCc1cc2c(s1)-n1c(C)nnc1CN=C2c1ccccc1Cl`, which outcome is on record?
Answer: inactive

Question: Which outcome does the source give for `CNNC` here?
Answer: inactive

Question: With `COc1cccc2c1cc([N+](=O)[O-])c1c(C(=O)O)cc3c(c12)OCO3` as the molecule, how does the outcome read?
Answer: inactive

Question: Which outcome does the source give for `CC(=O)Nc1cc([As](=O)(O)O)ccc1O` here?
Answer: inactive

Question: For `COc1cc(OC)nc(Sc2cccc(Cl)c2C(=O)O)n1`, which outcome is on record?
Answer: inactive

Question: For `CN1CCC(O)(c2ccc(F)cc2)C(C(=O)c2ccc(F)cc2)C1` (stereo not given), which outcome is on record?
Answer: inactive

Question: Which outcome does the source give for `CC(=O)CCc1ccc2c(c1)OCO2` here?
Answer: inactive

Question: With `CCCCc1c(C)nc(NCC)[nH]c1=O` as the molecule, how does the outcome read?
Answer: inactive

Question: For `COc1cc(OC)nc(NC(=O)NS(=O)(=O)c2ncccc2OCC(F)(F)F)n1`, which outcome is on record?
Answer: inactive

Question: Which outcome does the source give for `C1CCC(C2CCCCC2)CC1` here?
Answer: inactive

Question: Which outcome does the source give for `CCS(=O)(=O)CCSP(=O)(OC)OC` here?
Answer: inactive

Question: For `C#CCN1C(=O)COc2cc(F)c(N3C(=O)C4=C(CCCC4)C3=O)cc21`, which outcome is on record?
Answer: inactive

Question: For `CC1CCCCC1NC(=O)Nc1ccccc1` (stereo not given), which outcome is on record?
Answer: inactive

Question: Which outcome does the source give for `NC(=S)C(N)=S` here?
Answer: inactive

Target: Thyrotropin receptor (Homo sapiens) (UniProt P16473)
Test: qHTS assay to identify small molecule agonists of the thyroid stimulating hormone receptor (TSHR) signaling pathway (AID 1224843); further: nearly all actives have a fitted effect of over 45% in size
Conditions: TSHR-HEK293 cells, cAMP HTRF, agonist mode, 30 min; series mostly up to 92.4 µM
Summary of the method: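 A cell-based cAMP HTRF format was run in TSHR-transfected HEK293 cells, 800 per well. Treatment: 30 min, room temperature. Detection: 1 h with labelled cAMP and anti-cAMP cryptate. Concentration-response over 15 points, three replicates.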

Chain of Thyrotropin receptor (Homo sapiens) (P16473 whole entry, looked up): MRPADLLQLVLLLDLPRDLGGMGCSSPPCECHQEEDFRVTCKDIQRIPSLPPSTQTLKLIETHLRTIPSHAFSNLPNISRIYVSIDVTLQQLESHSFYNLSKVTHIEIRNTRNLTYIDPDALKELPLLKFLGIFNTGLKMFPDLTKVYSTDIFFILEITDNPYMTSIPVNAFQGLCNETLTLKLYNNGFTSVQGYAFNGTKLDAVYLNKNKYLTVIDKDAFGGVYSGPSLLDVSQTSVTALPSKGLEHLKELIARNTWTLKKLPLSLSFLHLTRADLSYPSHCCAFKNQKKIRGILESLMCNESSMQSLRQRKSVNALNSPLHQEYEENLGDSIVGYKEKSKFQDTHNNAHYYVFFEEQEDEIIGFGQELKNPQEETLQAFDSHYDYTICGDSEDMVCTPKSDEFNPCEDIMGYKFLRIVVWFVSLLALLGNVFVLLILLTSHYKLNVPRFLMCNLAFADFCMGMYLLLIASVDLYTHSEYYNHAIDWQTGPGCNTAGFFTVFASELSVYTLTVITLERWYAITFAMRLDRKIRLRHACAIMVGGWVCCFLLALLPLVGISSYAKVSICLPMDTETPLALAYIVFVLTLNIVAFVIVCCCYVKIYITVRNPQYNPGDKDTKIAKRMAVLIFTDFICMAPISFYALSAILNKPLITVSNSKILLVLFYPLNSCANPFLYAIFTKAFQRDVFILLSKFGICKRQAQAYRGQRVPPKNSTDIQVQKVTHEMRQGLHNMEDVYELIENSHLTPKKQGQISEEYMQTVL

Question: Which Potency does the source give for `COc1cccc2c1cc([N+](=O)[O-])c1c(C(=O)O)cc3c(c12)OCO3` here?
Answer: inactive

Question: With `CC(N)=S` as the molecule, how does the Potency read?
Answer: inactive

Question: For `CCCSC(=O)N(CCC)CCC`, which Potency is on record?
Answer: inactive

Question: With `CCN(Cc1ccc(Cl)nc1)/C(=C/[N+](=O)[O-])NC` as the molecule, how does the Potency read?
Answer: inactive

Question: With `NC1=NC(=O)C(c2ccccc2)O1` (stereo not given) as the molecule, how does the Potency read?
Answer: inactive

Question: Which Potency does the source give for `O=C(CCN1CC1)OCC(CO)(COC(=O)CCN1CC1)COC(=O)CCN1CC1` here?
Answer: inactive

Question: With `COc1cc(OC)nc(NC(=O)NS(=O)(=O)c2ncccc2C(=O)N(C)C)n1` as the molecule, how does the Potency read?
Answer: inactive

Question: Which Potency does the source give for `COC(=O)C(c1ccccc1)C1CCCCN1` (stereo not given) here?
Answer: inactive

Question: With `CC(=O)Nc1cc([As](=O)(O)O)ccc1O` as the molecule, how does the Potency read?
Answer: inactive

Question: With `CNC(=O)N(C)c1nc2ccccc2s1` as the molecule, how does the Potency read?
Answer: inactive

Question: With `COc1cc(OC)nc(Sc2cccc(Cl)c2C(=O)O)n1` as the molecule, how does the Potency read?
Answer: inactive

Question: For `Nc1cc(Cl)ccc1O`, which Potency is on record?
Answer: inactive

Question: With `CN1CCN(C(=O)O[C@H]2c3nccnc3C(=O)N2c2ccc(Cl)cn2)CC1` as the molecule, how does the Potency read?
Answer: inactive

Question: With `CN1CCC(O)(c2ccc(F)cc2)C(C(=O)c2ccc(F)cc2)C1` (stereo not given) as the molecule, how does the Potency read?
Answer: inactive

Question: With `Fc1cc(Br)ccc1CBr` as the molecule, how does the Potency read?
Answer: inactive

Question: For `CC(=O)CCc1ccc2c(c1)OCO2`, which Potency is on record?
Answer: inactive

Question: For `CCCCOC(=O)c1ccccc1C(=O)O`, which Potency is on record?
Answer: inactive

Question: Which Potency does the source give for `CCC1(c2ccccc2)C(=O)NC(=O)NC1=O` here?
Answer: inactive

Question: For `c1coc(-c2nc3ccccc3[nH]2)c1`, which Potency is on record?
Answer: inactive

Question: For `N#CC(O)c1ccccc1` (stereo not given), which Potency is on record?
Answer: inactive

Question: With `CC(C(O)c1ccccc1)N(C)C/C=C/c1ccccc1` (stereo not given) as the molecule, how does the Potency read?
Answer: inactive

Question: Which Potency does the source give for `COP(N)(=S)Oc1ccccc1C(=O)OC(C)C` (stereo not given) here?
Answer: inactive

Question: With `CCCCc1c(C)nc(NCC)[nH]c1=O` as the molecule, how does the Potency read?
Answer: inactive

Question: Which Potency does the source give for `COc1cc(OC)nc(NC(=O)NS(=O)(=O)c2ncccc2OCC(F)(F)F)n1` here?
Answer: inactive

Question: Which Potency does the source give for `C1CCC(C2CCCCC2)CC1` here?
Answer: inactive

Question: Which Potency does the source give for `CCS(=O)(=O)CCSP(=O)(OC)OC` here?
Answer: inactive

Question: Which Potency does the source give for `C#CCN1C(=O)COc2cc(F)c(N3C(=O)C4=C(CCCC4)C3=O)cc21` here?
Answer: inactive

Question: With `CC1CCCCC1NC(=O)Nc1ccccc1` (stereo not given) as the molecule, how does the Potency read?
Answer: inactive
